The results in this text go back to PubChem BioAssay AID449762 (Southern Research Specialized Biocontainment Screening …, 2010).

Screen size: about 330,000 compounds; about 1,900 (0.58%) were called active. Another 4% or so got no clear call; they are omitted. The list is a sample of the results. Entries with a potency or affinity are not part of this list. Values without a mark were called inactive. No stated cut-off is given here; in the data, inconclusive means inhibition above about 70% without an active follow-up result; inactive means below that.

The assay can be described thus: M. tuberculosis growth inhibition, HTS (AID 449762).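 Further: bacterial growth assessed after seven days of incubation.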 The conditions noted are these: M. tuberculosis H37Rv growth inhibition, 7H9 media; at 25 µM; active compounds read high.
As usually defined, the inhibition is the relative decrease from the control value, in per cent. Regarding `CC(=O)OCC1OC(n2ccc3ccccc32)C(OC(C)=O)C(OC(C)=O)C1OC(C)=O` (configuration not stated), the inhibition is -6.94%.
The result for `CC(=O)c1cccc(OCC(=O)N2CCN(CC(=O)Nc3cccc(F)c3)CC2)c1` reads -12.4%.
On to `O=C(CN1CCN(S(=O)(=O)c2ccc(F)cc2)CC1)Nc1ccc(Cl)c(C(F)(F)F)c1`, for which the inhibition is 3.5%.
The result for `CCOc1ccccc1NC(=O)c1sc2nc(C)nc(N3CCOCC3)c2c1C` reads 10.4%; that for `COc1ccc(NC(=O)c2sc3nc(C)nc(N4CCOCC4)c3c2C)c(OC)c1`, -1.8%; that for `CC(C)(C)OC(=O)C[C@H]1C/C=C\C[C@H](CC(=O)N(CCO)Cc2ccccc2)C(=O)N[C@@H](c2ccccc2)COC1=O`, -6.06%.
`COc1ccc(OC)c(NS(=O)(=O)Cc2ccccc2)c1`: the inhibition was -14.1%.
For `Cc1cc(=O)oc2c(C)c(OC(C)C(=O)NCC3CCC(C(=O)O)CC3)ccc12` (configuration not stated), the inhibition is 1.04%.
The result for `Cn1ncc(Cl)c1C(=O)Nc1nnc(C2CC2)s1` reads -2.94%; that for `N#CCCN(C(=O)COC(=O)CCc1nc2ccccc2c(=O)[nH]1)c1ccc(F)cc1`, -3.42%.
The result for `N#CCCN(C(=O)COC(=O)Cc1c[nH]c2ccccc12)c1ccccc1` reads 1.58%.
On to `COc1ccc(NC(=O)C2CCN(S(C)(=O)=O)CC2)cc1`, for which the inhibition is -4.9%.
For the compound `O=C(CC1SC(=NCC2CCCO2)NC1=O)Nc1cccc2ccccc12` (configuration not stated), the inhibition was 6.34%.
Take `CC(Oc1ccc(Br)cc1)C(=O)NCC(C)(C)N1CCOCC1` (configuration not stated): the inhibition is 4.22%.
Consider `COc1cccc(CC(=O)N2CCN(c3ccccc3[N+](=O)[O-])CC2)c1`, for which the inhibition is 5.35%.
As for `CCc1nc(-c2ccc(-c3ccc(OC)cc3)nc2OC)no1`, the inhibition is 68.2%.
As for `COc1ccc(-c2ccc(-c3noc(C)n3)c(OC)n2)cc1`, the inhibition is 5.33%.
For `COc1cc(OC)cc(OCC(O)Cn2ccnc2)c1` (configuration not stated), the inhibition is 7.96%.
`CCC(CC)C(=O)Nc1cc(C(=O)NCCc2ccccc2)ccc1Cl`: the inhibition is 1.26%.
On to `Cc1ccc(NC(=O)CN2C(=O)NC(Cc3ccccc3)C2=O)c(Br)c1` (configuration not stated), for which the inhibition was -0.06%.
As for `Cc1ccc(SCCC(=O)OC(C(=O)NC(N)=O)C(C)C)cc1` (configuration not stated), the inhibition is -4.48%.
Turning to `CSCC[C@H](NC(=O)c1nn(C)c(=O)c2ccccc12)c1nc2ccccc2[nH]1`, the inhibition was -4.72%.
As to `CCCCn1nc(C(=O)NCc2ccccc2CN2CCCC2)c2ccccc2c1=O`, the inhibition was -5.37%.
Take `CCCn1nc(C(=O)Nc2cc(C(=O)OC)ccc2C)c2ccccc2c1=O`: the inhibition is 3.29%.
Consider `CCn1nc(C(=O)N[C@@H](CCSC)c2nc3ccccc3[nH]2)c2ccccc2c1=O`, for which the inhibition is 1.2%.
As for `CCCn1nc(C(=O)NNC(=O)c2ccc(OC(F)F)cc2)c2ccccc2c1=O`, the inhibition was 3.96%.
The result for `Cn1nc(C(=O)Nc2ccccc2N2CCCC2)c2ccccc2c1=O` reads 54.7%; that for `C/C(=N\NC(=O)CNC(=O)C1COc2ccccc2O1)c1ccc(Cl)cc1` (configuration not stated), 1.09%; that for `COc1ccc(/C=C/C(=O)OCC(=O)Nc2ccc(Cl)cn2)cc1`, 10.3%.
With `CN1CC[n+]2cnc3ccccc3c21`, the inhibition was -2.8%.
For the compound `CC1(C)CC(NC(=O)C2CCN(S(=O)(=O)c3ccccc3C(F)(F)F)CC2)CC(C)(C)N1`, the inhibition is -16.1%.
For `COc1ccccc1C(=O)COC(=O)Cn1nc(C)c([N+](=O)[O-])c1C`, the inhibition is -2.3%.
As for `CCc1cc(=O)oc2c3c(cc(OCC(=O)NCCN4CCOCC4)c12)OC(C)(C)CC3`, the inhibition was -4.22%.
With `c1ccc(-n2ccnc2)cc1`, the inhibition was 62.1%.
The result for `c1ccc(-c2nc(-n3ccnc3)nc(-n3ccnc3)n2)cc1` reads 22.2%; that for `c1ccc(Cn2cc(-c3cccnc3)cn2)cc1`, 7.26%; that for `Nc1cc(C(F)(F)F)cc([N+](=O)[O-])c1N`, 18%.
`CCCOP(=O)(O)c1c([N+](=O)[O-])cc(C(F)(F)F)cc1[N+](=O)[O-]` (tested in a mixture with another compound): the inhibition is -2.65%.
`COC(=O)c1ccc(CNC(=O)C2CCC(=O)N(CCCc3ccccc3)C2)cc1` (configuration not stated): the inhibition was -9.71%.
The result for `O=C(NC1CCCCCCC1)c1ccccc1O` reads 6.43%.
The result for `O=C(NC1CCCC1)c1ccccc1-c1ccccc1` reads 64.1%; that for `CN(Cc1ccccc1)S(=O)(=O)c1cccc2nsnc12`, -5.13%.
In the case of `COc1ccc2c(c1)O[C@@H](c1cccc(C(F)(F)F)c1)[C@H](OC(=O)NCCc1ccc(OC)c(OC)c1)C2=O`, the inhibition is 8.51%.
The result for `COC(=O)[C@@H](NC(=O)O[C@@H]1C(=O)c2cc(Br)ccc2O[C@H]1c1cccc(OC)c1)C(C)C` reads 8.75%.
`Cc1cc(=O)oc2cc(NC(=S)NNC(=O)c3c(Cl)cnn3C)ccc12`: the inhibition is -1.94%.
For the compound `CCN(CC)C(=O)c1ccccc1NS(C)(=O)=O`, the inhibition was -4.74%.
With `C=CCNC(=O)CSc1nnc(-c2cccs2)o1`, the inhibition was 2.45%.
`CCNC(=O)CSc1nnc(-c2cccs2)o1`: the inhibition was 17%.
With `Clc1ccc(OCCOCCN2CCCCC2)c(Br)c1`, the inhibition is -2.44%.
In the case of `CC(C)N1CCN(Cc2cccn2-c2cccnc2)CC1CCO` (configuration not stated), the inhibition was -3.04%.
With `CCOC(=O)C1(CCc2ccccc2)CCN(Cc2ccc(NC(C)=O)cc2)CC1`, the inhibition is -6.26%.
As to `COc1cc2ncnc(NCc3ccccc3F)c2cc1OC`, the inhibition is 4.17%.
In the case of `COc1ccc2cc(C(c3nnnn3CCc3ccccc3)N3CCC(O)CC3)c(=O)[nH]c2c1` (configuration not stated), the inhibition was -12.3%.
In the case of `CCc1ccc2[nH]c(=O)c(C(c3nnnn3CCOC)N3CCN(c4ccccc4)CC3)cc2c1` (configuration not stated), the inhibition was -6.34%.
`COc1cccc(OC)c1C(=O)NC(=S)N1CCCCC1c1cccnc1` (configuration not stated): the inhibition is -6.76%.
Regarding `O=C(CCC(=O)c1cccs1)OCC(=O)c1ccc(F)cc1`, the inhibition was 1.25%.
In the case of `Cc1nn(Cc2ccccc2)c(C)c1C(=O)OCC(=O)c1cc(C)n(C2CC2)c1C`, the inhibition is 63.9%.
For `COCCn1c(C)cc(C(=O)COC(=O)c2c(C)nn(Cc3ccccc3)c2C)c1C`, the inhibition is 20.6%.
As to `CSc1ccc(C(=O)C2CCCN(Cc3cccn3-c3cccnc3)C2)cc1` (configuration not stated), the inhibition is 9.15%.
As for `O=C(c1ccc2c(c1)OCO2)N1CCc2ccccc21`, the inhibition was -5.13%.
With `Cc1nc(SCC(=O)c2cc3ccccc3oc2=O)c(C#N)c(-c2cccs2)c1C(=O)Nc1ccccc1`, the inhibition is 3.9%.
The result for `Cc1nc(SCC(=O)c2cc3ccccc3oc2=O)c(C#N)c(-c2ccccc2)c1C(=O)Nc1ccccc1` reads 17.1%; that for `Cc1nc(NC(=O)c2ccccc2)sc1-c1csc(Nc2ccc(Cl)cc2Cl)n1`, 6.01%; that for `COc1ccccc1Nc1nc(-c2sc(NC(=O)CC(C)C)nc2C)cs1`, 1.91%.
As to `Cc1ccc(C(C)C)c(OCC(=O)Nc2ccc(N3CCN(S(C)(=O)=O)CC3)cc2)c1`, the inhibition is -4.74%.
The result for `CCCCCCSc1ccc([C@H]2N[C@@](CC(C)C)(C(=O)OC)[C@H]3C(=O)N(CC)C(=O)[C@@H]23)cc1` reads -1.98%; that for `COc1cc(NC(=S)NCCc2ccccc2)c(OC)cc1NC(=O)CC(C)C`, -2.92%; that for `CN1C(=S)SC(N(O)C(=O)Nc2cccc3ccccc23)C1(C)C` (configuration not stated), 3.28%.
Consider `CN1C(=S)SC(N(O)C(=O)Nc2ccccc2)C1(C)C` (configuration not stated), for which the inhibition was -1.59%.
The result for `CC1=CSC2=NS(=O)(=O)CCN12` reads -1.32%; that for `COCCCNC(=O)c1c[nH]c2ccc(S(=O)(=O)N3CCC4(CC3)OCCO4)cc2c1=O`, -4.78%.
In the case of `O=C(Cn1nnc(-c2cccs2)n1)OC1CCCCC1`, the inhibition is 4.15%.
Consider `COc1ccc(-c2nnn(CC(=O)NC(=O)NC3CCCCC3)n2)cc1OC`, for which the inhibition was -0.345%.
The result for `O=C(NC(=S)NC1CCS(=O)(=O)C1)c1ccccc1` (configuration not stated) reads -12%; that for `Cc1c(C(=O)N2CCC3(CC2)OCCO3)sc2ncnc(N3CCc4ccccc4C3)c12`, -0.89%; that for `CC(C)CCn1nnnc1C(c1ccccc1)N1CCN(C)CC1` (configuration not stated), 5.26%.
Regarding `O=C(CNS(=O)(=O)c1cccs1)N1CCN(c2ccccn2)CC1`, the inhibition was 4.15%.
On to `CCOC(=O)N1CCN(C(=O)C2CCN(c3nnc(-n4cccc4)s3)CC2)CC1`, for which the inhibition was -4.54%.
As to `O=C(C1CCN(c2nnc(-n3cccc3)s2)CC1)N1CCOCC1`, the inhibition was -4.62%.
The result for `CC1=NN(C(N)=S)C(=O)C1N=Nc1ccc(Br)cc1` (configuration not stated) reads 58.6%; that for `CC1=NN(C(N)=S)C(=O)C1N=Nc1ccc(S(N)(=O)=O)cc1` (configuration not stated), 0.37%.
As for `Cc1ccc(S(=O)(=O)Nc2ccc3ccccc3n2)cc1`, the inhibition is 0.36%.
`Cc1nc2cc(-c3cccc(F)c3)nn2c(C)c1CCC(=O)NC(C)CCc1ccco1` (configuration not stated): the inhibition is -9.87%.
As to `COc1ccccc1-c1cc2nc(C)c(CCC(=O)NC(C)CCc3ccco3)c(C)n2n1` (configuration not stated), the inhibition is 2.39%.
Turning to `O=c1cc(O)nc(SCc2ccc(Cl)cc2)[nH]1`, the inhibition is -0.2%.
In the case of `COc1cc(-c2nnc(CSc3nnc(N)s3)o2)cc(OC)c1OC`, the inhibition was -0.69%.
On to `Cc1nc(-n2nnc3ccccc32)c2c3c(sc2n1)CCCC3`, for which the inhibition was 4.15%.
Consider `Cc1cc(=O)n2[nH]c(C)c(-c3ccc(Cl)cc3)c2n1`, for which the inhibition is -1.1%.
The result for `CCCc1cc(=O)n2[nH]c(C)c(-c3ccc(OC)cc3)c2n1` reads 35.8%.
For the compound `Cc1cc(NC(=O)Cn2nnc(-c3ccccc3NC(=O)c3ccccc3F)n2)no1`, the inhibition is -4.78%.
In the case of `CCCc1nc(Nc2nc3ccccc3o2)nc(C)c1C(=O)OCC`, the inhibition is -21.6%.
On to `CCOC(=O)c1cnc(Nc2nc3ccccc3o2)nc1CSc1ncccn1`, for which the inhibition is 0.71%.
